Only a selection was taken, and hits are over-represented in it overall.
14-3-3 PPI = modulators of 14-3-3 gamma protein binding, primary screen, biochemical, fluorescence polarization; 14-3-3 protein gamma (Homo sapiens), P61981; FP, 14-3-3gamma / TMR-pS259-Raf peptide binding; inhibition, % at 40 µM; 160,000 compounds, 0.19% hits; AID 422, 2006; in the data active = inhibition above about 30%;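 note: 0% = protein plus tracer without compound and 100% = blank with tracer alone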
Target sequence (P61981 whole entry, looked up): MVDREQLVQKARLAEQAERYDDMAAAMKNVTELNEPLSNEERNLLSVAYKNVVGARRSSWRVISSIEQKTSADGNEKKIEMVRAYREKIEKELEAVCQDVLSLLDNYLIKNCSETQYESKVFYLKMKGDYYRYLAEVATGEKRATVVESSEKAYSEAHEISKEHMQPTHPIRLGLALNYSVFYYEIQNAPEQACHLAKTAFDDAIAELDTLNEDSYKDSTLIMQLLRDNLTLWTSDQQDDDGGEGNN
An asterisk follows results filed as active; ! = a repeat was not active.

What do the screens show for `COc1ccc(OC)c(NC(=O)c2c(C)c(-c3ccccc3)nc3ccccc23)c1`?
14-3-3 PPI: 53*

What do the screens show for `Cc1ccc(Cl)cc1NC(=O)c1ccc(N2CC3CC(C2)c2cccc(=O)n2C3)c(NC(=O)c2ccc(F)cc2)c1` (stereo not given)?
14-3-3 PPI: -8

What do the screens show for `CCOC(=O)C1CCN(C(=O)CNC(=O)Cn2cnc3sc4c(c3c2=O)CCCC4)CC1`?
14-3-3 PPI: 1

What do the screens show for `O=C(O)CCCNc1cc(N2CCC3(CC2)OCCO3)c2noc3c2c1C(=O)c1ccccc1-3`?
14-3-3 PPI: -52

What do the screens show for `O=C(CN(Cc1ccccc1)S(=O)(=O)c1ccc(F)cc1)NCc1ccccc1`?
14-3-3 PPI: 3

What do the screens show for `NC(=O)c1c(NC(=O)C2CCCC2)sc2c1CCCC2`?
14-3-3 PPI: -1

What do the screens show for `CC(C)(C)n1nc2c(c1NC(=O)c1ccc(S(=O)(=O)N3CCCCC3)cc1)CS(=O)(=O)C2`?
14-3-3 PPI: -7

How did Cc1ccc(NC(=O)c2cc(S(=O)(=O)NCc3ccc(C(=O)O)cc3)ccc2F)cc1Cl do in these assays?
14-3-3 PPI: 2

How did CCOC(=O)c1ccc(-n2c(N)c(C(=O)OC)sc2=S)cc1 do in these assays?
14-3-3 PPI: 2

What do the screens show for `NS(=O)(=O)c1ccc(CCNC(=O)CN2C(=O)C3C4C=CC(CC4)C3C2=O)cc1` (stereo not given)?
14-3-3 PPI: 4

Results for CC1=C(C(=O)OCCOc2ccccc2)C(c2cccc([N+](=O)[O-])c2)NC(=O)N1C (stereo not given) ?
14-3-3 PPI: -2

How did Oc1ccc(NCc2cccs2)cc1 do in these assays?
14-3-3 PPI: 52*

What do the screens show for `C=CCN1C(C(=O)c2ccccc2)=C(OC(=O)c2ccc(Cl)cc2)c2ccccc2S1(=O)=O`?
14-3-3 PPI: -4

Results for O=C(NCc1ccccn1)C1CCN(S(=O)(=O)c2cnc[nH]2)CC1 ?
14-3-3 PPI: 59*!

Results for Cc1ccc(S(=O)(=O)Nc2cc(C(=O)NCc3cccnc3)ccc2N2CCCCC2)cc1 ?
14-3-3 PPI: 37*

What do the screens show for `Cc1ccc([N+](=O)[O-])cc1S(=O)(=O)N1CCCCC1`?
14-3-3 PPI: 5

Results for CCCCNc1ncnc2c1c(-c1ccccc1)cn2-c1ccc(OCC)cc1 ?
14-3-3 PPI: -12

What do the screens show for `CCOc1ccc2[nH]c(=O)c(CN(C(=O)N3CCOCC3)C3CC3)cc2c1`?
14-3-3 PPI: -7

Results for COc1ccc(-c2oc(NC(=O)C(F)(F)F)c(C#N)c2-c2ccc(OC)cc2)cc1 ?
14-3-3 PPI: -7

What do the screens show for `CCOc1ccc(C2C(N3C(=O)c4cccc([N+](=O)[O-])c4C3=O)C(=O)N2c2ccc(C)c(Cl)c2)cc1` (stereo not given)?
14-3-3 PPI: -2

How did COc1ccc(Nc2cc(C(=O)N3CCCCCC3)c3ccccc3n2)c(OC)c1 do in these assays?
14-3-3 PPI: -37

How did O=[N+]([O-])c1ccccc1-c1ccc(C=Cc2ccc3ccccc3n2)o1 do in these assays?
14-3-3 PPI: -68

How did COC(=O)c1ccc(N2C(=O)CC(NCCC34CC5CC(CC(C5)C3)C4)C2=O)cc1 (stereo not given) do in these assays?
14-3-3 PPI: -28

What do the screens show for `CC1=C(C(=O)OCCc2ccccc2)C(c2ccc(N(C)C)cc2)NC(=O)N1` (stereo not given)?
14-3-3 PPI: -6

How did CN1C(=O)c2cccc3c(N4CCOCC4)ccc(c23)C1=O do in these assays?
14-3-3 PPI: -5

How did Cc1ccccc1NC(=O)c1ccccc1C do in these assays?
14-3-3 PPI: -1

What do the screens show for `Cc1ccc(C(=O)Nc2cccc(-c3nc4ncccc4o3)c2)cc1[N+](=O)[O-]`?
14-3-3 PPI: -43

How did CC1=C(C(=O)OC2CCCC2)C(c2ccccc2OC(C)C)NC(=O)N1 (stereo not given) do in these assays?
14-3-3 PPI: 2

How did CN(C(=O)c1ccc2c(c1N)C(=O)c1ccccc1C2=O)c1ccccc1 do in these assays?
14-3-3 PPI: 132*

How did COc1cc2nc(=S)n3c(c2cc1OC)NC(CCC(=O)N1CCN(c2ccc(Cl)cc2)CC1)C3=O (stereo not given) do in these assays?
14-3-3 PPI: -23

How did Cc1cc(C)nc(SCc2c(C)c(C)c(Br)c(C)c2C)n1 do in these assays?
14-3-3 PPI: 7

What do the screens show for `Cc1ccc(NC(=O)c2cnn3c2NC(c2ccc(C)cc2)CC3C(F)(F)F)cc1` (stereo not given)?
14-3-3 PPI: 1

Results for COc1ccccc1NC(=O)c1cc2ccccc2c(C=Nc2ccc(Cl)cc2)c1O ?
14-3-3 PPI: 14

Results for O=C(CN(Cc1ccccc1)S(=O)(=O)c1ccccc1)NCc1ccncc1 ?
14-3-3 PPI: 33*

Results for Cc1nnc(N2C(=O)C(O)=C(C(=O)c3cccs3)C2c2cccc(Oc3ccccc3)c2)s1 (stereo not given) ?
14-3-3 PPI: -44

How did Cc1nc2ccccc2c(C(=O)O)c1C(=O)O do in these assays?
14-3-3 PPI: -3

How did CC(C)CCC1=NN(C(=O)c2cccc(Cl)c2)C(O)(C(F)(F)F)C1 (stereo not given) do in these assays?
14-3-3 PPI: 0

How did CC1=C(C(=O)OCc2ccccc2)C(c2cccc([N+](=O)[O-])c2)NC(=O)N1 (stereo not given) do in these assays?
14-3-3 PPI: -6

What do the screens show for `CC(=O)Oc1ccc2ccccc2c1C=Nc1cc([N+](=O)[O-])ccc1C`?
14-3-3 PPI: 87*

What do the screens show for `Cc1nc2nc(Cc3ccccc3)[nH]n2c(=O)c1Cl`?
14-3-3 PPI: 5

Results for Cc1cc(N2CCOCC2)nc2ccc(NC(=O)c3cccc([N+](=O)[O-])c3)cc12 ?
14-3-3 PPI: -3

Results for CC(=O)C1=C(O)C(=O)N(CCCN2CCOCC2)C1c1ccc(O)cc1 (stereo not given) ?
14-3-3 PPI: -5

Results for CC1=NN(C(=O)c2ccc(Cl)cc2)C(C)(C)C1 ?
14-3-3 PPI: 49*

How did NC(=O)C1CCN(C(=O)CCn2c(=O)[nH]c3ccsc3c2=O)CC1 do in these assays?
14-3-3 PPI: -11

What do the screens show for `COc1cc(NS(=O)(=O)c2ccc(C)cc2)c2ncccc2c1`?
14-3-3 PPI: -8

How did COc1cc(OC)c(C=Nc2cc([N+](=O)[O-])ccc2C)cc1Br do in these assays?
14-3-3 PPI: -5

Results for CN(c1ccc(Br)cc1)S(=O)(=O)c1ccc2[nH]cc(C(=O)NCc3ccccn3)c(=O)c2c1 ?
14-3-3 PPI: 147*

Results for CSC1=NC(=Cc2ccc(N(C)C)cc2)C(=O)S1 ?
14-3-3 PPI: 125*

What do the screens show for `O=C(CN1C(=O)CSc2ccc(S(=O)(=O)N3CCOCC3)cc21)N1CCN(c2ccccc2)CC1`?
14-3-3 PPI: -3

Results for Cc1ccc(-c2nc3cc(N=Cc4cc(Cl)ccc4O)ccc3o2)cc1 ?
14-3-3 PPI: -7

What do the screens show for `Cc1ccc(NC(=O)c2sc3ccccc3c2Cl)c(Br)c1`?
14-3-3 PPI: -1

How did CC(C)Nc1cc2c(NC(C)C)onc2c2c1C(=O)c1ccccc1C2=O do in these assays?
14-3-3 PPI: 87*

Results for Cc1ccccc1-n1nc2c(c1NC(=O)c1cccc(C(F)(F)F)c1)CSC2 ?
14-3-3 PPI: 6

Results for COc1ccc(C(=O)N=c2sc3cc(Cl)ccc3n2C)cc1OC ?
14-3-3 PPI: 2

What do the screens show for `COc1cccc(CN2CCN(C3CCCCC3OC)CC2)c1OC` (stereo not given)?
14-3-3 PPI: 0

Source: PubChem
